Bioassay records: PubChem, National Center for Advancing Translational Sciences (NCATS)
Compounds with a hit are over-represented: about 15% of the library has one in this group of screens.
SARS PLP yeast – qHTS of Yeast-based Assay for SARS-CoV PLP; S. cerevisiae expressing SARS-CoV PLpro, growth rescue; Potency, µM (top dose mostly 32.9 µM), without a hit: at the highest dose activity, positive = growth rescue, hits mostly activators; actives 0.19% (n = 330,000); AID 485353, 2010; calls by dose curve; also: potency is read from the fitted curve at half-maximal effect; 0% is about no effect; nearly all actives have a fitted effect of over 55% in size
Pf growth 96h – Primary qHTS for delayed death inhibitors of the malarial parasite plastid, 96 hour incubation. AID 504834, 2011. P. falciparum luciferase reporter growth, 96 h. actives 6.9% (n = 320,000). Potency, µM (doses to about 28.7 µM), for inactives: at the highest dose activity change, negative = inhibition, usual class: inhibitors; also: potency is read from the fitted curve at half-maximal effect; % is scaled to controls: 0 for no effect and ±100 for the full control effect
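Infected RBCs, 2% Hct / 0.05% parasitemia final; luciferase-reporter P. falciparum; cpd 96 h, 37 C, 5% CO2; luciferase detection reagent; luminescence.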
Pf growth 48h – Primary qHTS for delayed death inhibitors of the malarial parasite plastid, 48 hour incubation; P. falciparum luciferase growth in erythrocytes, 48 h; actives 5.9% (n = 310,000); Potency, µM (series often up to 28.7 µM), for the others: top-dose activity change, negative = inhibition, usual class: inhibitors; also: potency is read from the fitted curve at half-maximal effect; % is scaled to controls: 0 for no effect and ±100 for the full control effect
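Here the parasites carry a stable luciferase gene and grow inside erythrocytes in Albumax-based RPMI medium with compound for one erythrocytic cycle. Activity is scored as loss of luminescent signal.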
HCMV inh – qHTS Assay for inhibitors of the human cytomegalovirus (HCMV) | HFF cells, HCMV-luciferase reporter, 72 h; active compounds read low | activity change, negative = inhibition, % at 57.5 µM | actives 4.5% (n = 410,000); in the data active = activity change below about -60%; inconclusive = no clear call, values can overlap the other calls; inactive = above about -39%; also: % is scaled to controls: 0 for no effect and ±100 for the full control effect
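Two compound doses tested in HFFs infected with HCMV-luciferase, MOI 1 PFU/cell, 72 h at 37C. Lysate luminescence read with OneGlo; data normalized against buffer-only and 10uM Salinomycin inhibitor controls.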
Sm TGR block – qHTS Assay for the Inhibitors of Schistosoma Mansoni Peroxiredoxins; actives 3% (n = 360,000); Schistosoma mansoni thioredoxin glutathione reductase (TGR), Q962Y6; purified TGR, DTNB reduction, TNB absorbance 405 nm; Potency, µM (doses to about 114 µM), for the others: at the highest dose activity change, negative = inhibition, hits mostly inhibitors; also: potency is read from the fitted curve at half-maximal effect; % is scaled to controls: 0 for no effect and ±100 for the full control effect; nearly all actives have a fitted effect of over 60% in size
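First, TGR (20 nM dispensed) and NADPH were mixed with compound. Second, a 15 min room-temperature incubation followed. Third, further NADPH and then DTNB were added to start the reaction. Finally, TNB absorbance was monitored kinetically.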
HCV inh – qHTS Assay for Inhibitors of Hepatitis C Virus (HCV); Huh7.5.1 HCVcc-Cre infection, luciferase reporter, 44 h; Potency, µM (titrated, usually from 41.8 µM), inactives show at the top dose activity change, negative = inhibition, hits mostly inhibitors; actives 3.4% (n = 340,000); AID 651820, 2012; also: potency is read from the fitted curve at half-maximal effect; % is scaled to controls: 0 for no effect and ±100 for the full control effect
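Cells seeded at 1,000/well and cultured 4 h, then compounds added followed by HCVcc-Cre virus (~0.5 moi). After 44 h further culture, luciferase substrate was added, plates held 15 min at room temperature, and luminescence read for 15 sec.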
* = called active by the depositor; ? = inconclusive; . = no result given; [ ] = remark or other dose. Unless noted, calls follow the shape of the dose curve; as a rule, active = well fitted curve in the direction sought with a large enough effect; inconclusive = small, poorly fitted or top-dose-only effect, or another doubt; inactive = no such curve, though single readings can be large; an effect the other way counts as inactive or inconclusive.

SMILES | SARS PLP yeast | Pf growth 96h | Pf growth 48h | HCMV inh | Sm TGR block | HCV inh
NS(=O)(=O)c1ccc(N2N=C(c3ccccc3)CC2c2ccc(Br)cc2)cc1 (configuration not stated) | . | . | . | 15 | . | .
C=CCOc1c(Br)cc(CNc2nccs2)cc1OC | 12% | 0.37µM* | ? | ? | 9% | ?
CCOc1ccc(N(CC(=O)N2CCCCCC2)S(=O)(=O)c2ccc(F)cc2)cc1 | -7% | 81% | -15% | -13 | ? | 12%
Cc1ccc(-c2nc(COC(=O)C3=NN(c4ccccc4)C(=O)CC3)cs2)cc1 | -3% | 37% | 45% | 35 | -5% | 22%
O=C(N/N=C/c1cc2c(cc1[N+](=O)[O-])OCO2)c1cccnc1 | 2% | -27% | ? | -6 | -2% | 18%
COc1ccc(CCNc2c(C)c(C)nc3ncnn23)cc1 | -6% | 1%[5.75 µM] | ? | -89* | 3% | ?
CCCCC(=O)OCc1c(-c2cccc(OC)c2)ncc2ccccc12 | 0% | ? | 25% | -13 | -21% | -25%
Cc1ccc2nc3sc(C(=O)Nc4ccc(F)cc4)cc3cc2c1 | 2% | ? | ? | 14 | -10% | .
Cc1ccc(N2C(N)=C(C#N)C(c3ccsc3)C3=C2CC(C)(C)CC3=O)cc1 (configuration not stated) | 3% | -20% | ? | -101* | -14% | 13µM*
O=C(C1CC(c2ccccc2O)=NO1)N1CCCCC1 (configuration not stated) | 1% | . | 189% | 61 | 1% | -1%
Cn1ncc2c(Nc3ccc(Br)cc3)nc(Nc3ccc(Br)cc3)nc21 | -10% | 9.3µM* | 2.1µM* | -35 | 4% | ?
O=C(CN1CCCC1)N1c2ccccc2Sc2ccc(Cl)cc21 | -4% | 6% | -16% | 68 | -15% | 4%
COc1cc(C(=O)Nc2ccc3oc(-c4ccccc4)nc3c2)cc(OC)c1OC | . | . | . | -81* | 8% | .
C[C@]12CCC(=O)C=C1C=C[C@@H]1[C@@H]2CC[C@@]2(C)[C@H]1CC[C@@]21CCC(=O)O1 | -3% | -21% | -21% | ? | -16% | -5%
Cc1cc(C(=O)COc2ccc(-c3nnco3)cc2)c(C)n1Cc1ccccc1 | 5% | ? | ? | -70* | ? | ?
CC(=O)n1cc([C@H]2C=C(C(=O)Nc3ccccc3)O[C@@H](OCCCCO)C2)c2ccccc21 | 0% | ? | 9.3µM* | 0 | -10% | -13%
O=C1C(NS(=O)(=O)c2ccccc2)=C(N2CCN(c3ccc(F)cc3)CC2)C(=O)c2ccccc21 | 5% | ? | 13µM* | -40 | ? | -9%
CCc1cc(CNC(=O)CC2C(=O)NCCN2Cc2c(F)cccc2Cl)on1 (configuration not stated) | 1% | ? | 4% | -29 | 95% | 17%
Cc1ccc(Nc2ncnc3c2cnn3C)cc1 | 1% | ? | 28% | 9 | . | -23%
COC(C[C@H](O)CC(=O)[C@H](C)OCc1ccccc1)OC | 0% | 67% | 46% | -11 | 45µM* | 12%
CCOC(=O)/C(=N/Nc1ccccc1)Sc1nnc(CCc2ccccc2)n1-c1ccccc1 | -10% | 59% | 21% | 9 | 2% | 3%
CCN=C1SC(CC(N)=O)C(=O)N1CC (configuration not stated) | 1% | 34% | 20% | -13 | 17% | 11%
CCOc1ccc(/C=N/NC(=O)c2ccccc2O)cc1CN1CC2CC(C1)c1cccc(=O)n1C2 (configuration not stated) | -2% | 13µM* | ? | 3 | -25% | 2%
CC(=O)N1CCN(C(=O)c2[nH]c(C(F)(F)F)nc2-c2ccccc2)CC1 | . | . | . | 22 | . | .
CCS(=O)(=O)NCCc1sc2nc(-c3ccc(OC)cc3)nn2c1C | . | . | . | ? | -10% | .
SMILES | SARS PLP yeast | Pf growth 96h | Pf growth 48h | HCMV inh | Sm TGR block | HCV inh
NC(=O)N[C@@H](Cc1c[nH]c2ccccc12)C(=O)OCC(=O)N1CCCCC1 | -1% | 68% | 12µM* | -31 | -3% | 2%
Cc1ccn(C(=O)c2ccc(NC(=O)CC(C)C)cc2)n1 | 0% | -11% | 14% | 32 | . | 17%
CCOC(=O)N1CCC(N(CCN(C)C)C(=S)Nc2ccc(Oc3ccccc3)cc2)CC1 | 0% | -84% | -10% | ? | 1% | 11µM*
COc1ccc2ccccc2c1/C=N/NC(=O)c1ccc(C)nc1 | -3% | ? | -37% | 33 | 25% | ?
COCCCNc1c2c3c(cccc3[nH]c1=O)C(=O)c1ccccc1-2 | -6% | ? | . | -24 | -5% | ?
O=C1NCCN(Cc2ccc(F)cc2)C1CC(=O)N1CC=C(c2ccccc2)CC1 (configuration not stated) | 2% | 2% | -10% | 0 | 35µM* | ?
COc1ccc2cc(CN(CCCN3CCOCC3)Cc3nnnn3C3CCCC3)c(=O)[nH]c2c1 | -3% | 5.2µM* | 10µM* | -25 | ? | -11%
CN(C(=O)Nc1ccccc1)C1CCCc2ccccc21 (configuration not stated) | -1% | ? | -25% | 21 | -2% | 3%
CCN(CC)C(=O)C1=C(C)N(Cc2ccc(OC)cc2)C(=O)C(CC(=O)NC(c2ccccc2)c2ccccc2)C1 (configuration not stated) | . | . | . | -4 | . | .
Cc1ccc(Cl)cc1NS(=O)(=O)c1cc2c3c(c1)CC(=O)N3CCC2 | . | . | . | -32 | 7% | .
Cc1c(C(=O)N2CCN(S(=O)(=O)c3ccccc3)CC2)oc2ccc(Br)cc12 | 0% | . | . | -38 | . | ?
O=C(CCSCc1ccccc1F)N1CCN(c2ccc(F)cc2)CC1 | . | . | . | 15 | 13% | .
O=[N+]([O-])c1ccc(Oc2ccc(S(=O)(=O)N3CCCCC3)cc2)cc1 | 11% | 24% | -7% | -63* | -3% | ?
Cc1ccc(-c2cc3c(N4CCN(c5cc(C)ccc5C)CC4)nccn3n2)cc1 | . | . | . | 20 | 2% | .
O=C(NCCCN1CCN(c2cccc(Cl)c2)CC1)c1nc(-c2ccncc2)no1 | 2% | 5% | 6.6µM* | -16 | -9% | ?
Cc1cccc(CC2CC(=O)N(c3ccccc3)C2=O)c1 (configuration not stated) | 6% | 22% | -27% | -7 | -11% | 14%
CCCCCC[n+]1c(-c2ccc(Cl)cc2Cl)csc1Nc1ccccc1 | -34% | ? | 1.2µM* | -6 | -3% | 7%
COc1cc(C(=O)Nc2ccc3c(c2)OCCO3)ccc1OC(C)C | -7% | ? | 99% | 108 | -7% | 13µM*
O=C(CCNC(=O)c1ccco1)NCCc1c[nH]c2ccccc12 | 1% | . | . | -1 | . | 10%
COc1cc2c(cc1OC)C(c1cccc([N+](=O)[O-])c1)N(C(=O)c1ccc(F)cc1)CC2 (configuration not stated) | 3% | 122% | ? | 54 | -20% | ?
CCNC(=O)c1ccc(-n2nc(C(F)(F)F)c3c2CCCC3)cc1 | -2% | 7.4µM* | 15µM* | -40 | 7% | -27%
Cc1ccc(-c2cnc(NC(=O)CCC(=O)N3CCCCC3)n2C)cc1 | -10% | 12µM* | 55% | -7 | 11% | 23%
